The list is not random: actives were taken first. Their share in the collection is about 3.5%.
FBW7 act – FBW7 E3 ligase activators, primary screen, biochemical, AlphaScreen, human. F-box/WD repeat-containing protein 7 (Homo sapiens), Q969H0. AlphaScreen FBW7–phospho-cyclin E peptide binding, activator screen. normalized activity (activation), % at 26.1 µM. 650,000 tested, 0.13% active; in the data active = normalized activity above about 1.9%;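 also: purified mutant Fbw7 with reduced substrate affinity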
GPR151 activ – activators of human GPR151, primary screen, cell-based, PathHunter beta-arrestin, luminescence. activation, % at 11.2 µM. PathHunter beta-arrestin GPR151 cells. AID 1508602, 2020. 650,000 tested, 1% active; in the data active = activation above about 4.9%;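 also: 0% = median of compound wells and 100% = cells with positive control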
TEAD-YAP inh – TEAD-YAP interaction inhibition, primary screen, TEAD-YAP interaction inhibitor project, luminescence, HEK-TIYL cells | inhibition, % at 9.12 µM | TEAD-Gal4/YAP UAS-luciferase luminescence | 640,000 tested, 1.4% active; in the data active = inhibition above about 32%;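 also: 0% = median of test compound wells and 100% = reference inhibitor wells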
MITF primary – MITF inhibitors, primary screen, biochemical, AlphaScreen, human | Microphthalmia-associated transcription factor (Homo sapiens), O75030 | AlphaScreen MITF homodimerization, bead proximity signal | 650,000 tested, 0.91% active | inhibition, % at 2.6 µM; in the data active = inhibition above about 50%;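 also: 0% = vehicle wells with protein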
Target sequence (O75030 whole entry, looked up): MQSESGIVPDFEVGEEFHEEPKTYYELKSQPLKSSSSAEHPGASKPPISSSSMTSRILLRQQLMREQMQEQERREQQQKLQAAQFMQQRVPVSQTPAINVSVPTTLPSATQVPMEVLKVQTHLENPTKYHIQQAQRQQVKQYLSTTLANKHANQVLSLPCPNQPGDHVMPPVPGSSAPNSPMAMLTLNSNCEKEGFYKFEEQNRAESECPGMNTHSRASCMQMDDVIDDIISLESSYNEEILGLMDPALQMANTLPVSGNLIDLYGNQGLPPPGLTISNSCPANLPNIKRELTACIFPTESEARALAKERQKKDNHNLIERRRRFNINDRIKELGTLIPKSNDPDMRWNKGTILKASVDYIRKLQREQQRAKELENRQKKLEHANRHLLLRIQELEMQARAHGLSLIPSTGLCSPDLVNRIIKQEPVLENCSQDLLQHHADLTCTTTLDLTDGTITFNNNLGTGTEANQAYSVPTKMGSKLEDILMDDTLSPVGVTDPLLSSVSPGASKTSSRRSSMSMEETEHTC
GPR151 confirm – GPR151 activators, triplicate retest, confirmation, cell-based, PathHunter beta-arrestin, luminescence | shares compounds with GPR151 activ | GPR151 PathHunter beta-arrestin cells, 90 min; % of EA-reagent control over plate median | activation, % at 11.2 µM | 6,700 tested, under 10 active | AID 1508609, 2020;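 active = mean percent activation across replicates above the confirmation screen cutoff of 4.91%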
GPR119 ag – GPR119 activators in beta-arrestin cells, counter-screen for GPR151 activator project, cell-based, PathHunter beta-arrestin, luminescence, triplicate; shares compounds with GPR151 activ; 90 min; 0 = compound-well median, 100 = enzyme-acceptor control; activation, % at 11.2 µM; 6,700 tested, 0.3% active;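 active = mean percent activation in the counterscreen above 29.09%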;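 also: counterscreen on off-target GPR119 to flag nonselective hits from the GPR151 activator screen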
An asterisk follows results filed as active.

CC1CC(=O)N(c2ccc(N3CCC(C(N)=O)CC3)c([N+](=O)[O-])c2)C1=O (stereo not given) was read as FBW7 act 0.1, GPR151 activ -0.7, TEAD-YAP inh 4.7 and MITF primary 13.3.
`Cc1nc(N2CCC(C(N)=O)CC2)c2c(-c3cccs3)csc2n1` gave FBW7 act 0.1, GPR151 activ 5.4*, TEAD-YAP inh -0.5, MITF primary 9.2, GPR151 confirm -0.1 and GPR119 ag 5.2.
Screening Cc1cc(=O)[nH]c2nnc(SCC(=O)N3CCCCCC3)n12 returned FBW7 act -0.2, GPR151 activ 6.1*, TEAD-YAP inh 4.0, MITF primary -4.0, GPR151 confirm -0.3 and GPR119 ag 0.1.
Screening CC(=O)Nc1ccc(NC(=O)COc2ccc(Cl)cc2Br)cc1 returned FBW7 act 0.0, GPR151 activ 5.1*, TEAD-YAP inh -21.6, MITF primary 7.2, GPR151 confirm 0.2 and GPR119 ag 15.3.
For O=C(O)c1ccc2c(=O)[nH]c(CSc3nnc(Nc4ccccc4)s3)nc2c1 the results were FBW7 act 0.1, GPR151 activ 8.4*, TEAD-YAP inh 8.0, MITF primary 22.9, GPR151 confirm 0.8 and GPR119 ag 5.5.
`COCCN(CCOC)C(=O)COC(=O)c1ccc(F)cc1Cl` gave FBW7 act 0.0, GPR151 activ 1.1, TEAD-YAP inh 4.4 and MITF primary 7.5.
For O=C1NC(=O)C(=Cc2ccc(OC(=O)c3ccccc3Cl)cc2)C(=O)N1 the results were FBW7 act -0.9, GPR151 activ 5.5*, TEAD-YAP inh -2.8, MITF primary -9.6, GPR151 confirm 0.3 and GPR119 ag 3.0.
CC[C@@H](Cn1nc(-c2ccc(F)c(F)c2)ccc1=O)NC(=O)c1cnccn1 was read as FBW7 act -0.1, GPR151 activ 0.5, TEAD-YAP inh 2.4 and MITF primary -13.6.
Screening COc1ccc(-c2cnn3c(N4CCC(O)CC4)ccnc23)cc1 returned FBW7 act 0.0, GPR151 activ 0.3, TEAD-YAP inh -55.5 and MITF primary 21.9.
`CC(C)N(CCNc1nc(N2CCC(N3CCOCC3)CC2)nc2c1ncn2C1CCCCC1)C(C)C` gave FBW7 act -0.1, GPR151 activ 14.3*, TEAD-YAP inh 2.9, MITF primary 9.7, GPR151 confirm 1.0 and GPR119 ag 5.9.
`COC(=O)Cc1ccc2c(c1)NC(=O)C(CCO)O2` (stereo not given) gave FBW7 act 0.4, GPR151 activ -1.6, TEAD-YAP inh -3.7 and MITF primary 3.0.
COCCOC(=O)c1c(N)sc(C(N)=O)c1C was read as FBW7 act 0.0, GPR151 activ 8.5*, TEAD-YAP inh 3.0, MITF primary -4.4, GPR151 confirm -0.4 and GPR119 ag -2.7.
CC(C)(C)OC(=O)NC1CCN(C(=O)Nc2ccc(Cl)c(Cl)c2)CC1 was read as FBW7 act 0.0, GPR151 activ -0.9, TEAD-YAP inh 2.7 and MITF primary -9.7.
Cc1cc(C(C#N)c2ccc(Cl)cc2Cl)n2ncnc2n1 (stereo not given) was read as FBW7 act 0.4, GPR151 activ -0.6, TEAD-YAP inh 6.9 and MITF primary 13.8.
`Cc1ccc(-c2nnc(N)s2)cc1C` gave FBW7 act 0.0, GPR151 activ 5.6*, TEAD-YAP inh -33.2, MITF primary 1.1, GPR151 confirm -0.7 and GPR119 ag 0.6.
For CCOc1ccc2nc(N3CCC(C(=O)N4CCC(C(N)=O)CC4)CC3)sc2c1 the results were FBW7 act -0.1, GPR151 activ -1.1, TEAD-YAP inh 19.4 and MITF primary 0.6.
`COc1ccc(NC(=O)Cn2nnc(-c3ccccc3NC(=O)c3ccccc3C)n2)cc1` gave FBW7 act 0.0, GPR151 activ -0.4, TEAD-YAP inh 6.5 and MITF primary 13.8.
For CCOC(=O)CSc1nc(N)c2c3c(sc2n1)CCCC3 the results were FBW7 act 0.9, GPR151 activ 13.4*, TEAD-YAP inh -8.0, MITF primary -3.4, GPR151 confirm -1.0 and GPR119 ag 0.4.
For COC(=O)C(Cc1ccccc1)NC(=O)c1cc([N+](=O)[O-])c(Cl)c([N+](=O)[O-])c1 (stereo not given) the results were FBW7 act -0.2, GPR151 activ 0.1, TEAD-YAP inh -8.3 and MITF primary 0.9.
Screening CC1(C)Cc2ccccc2/C(=C/[N+](=O)[O-])N1 returned FBW7 act -0.2, GPR151 activ -0.2, TEAD-YAP inh -0.4 and MITF primary -1.8.
Screening COc1ccc(OC)c(C2NC(C(=O)O)C3C(=O)N(c4cccc(C(=O)O)c4)C(=O)C23)c1 (stereo not given) returned FBW7 act 0.2, GPR151 activ 5.0*, TEAD-YAP inh 4.4, MITF primary -3.4, GPR151 confirm 0.0 and GPR119 ag 1.0.
For CC(=O)c1c(C)nnn1-c1nonc1C the results were FBW7 act 0.5, GPR151 activ 5.1*, TEAD-YAP inh 7.7, MITF primary 14.8, GPR151 confirm 0.9 and GPR119 ag -3.9.
CCN1CCN(CCOc2ccc3ccccc3c2)CC1 was read as FBW7 act -0.2, GPR151 activ 0.9, TEAD-YAP inh 9.4 and MITF primary 36.5.
Screening NC(=O)NC(CC(=O)O)c1ccc(Cl)cc1 (stereo not given) returned FBW7 act 0.1, GPR151 activ 7.7*, TEAD-YAP inh 8.7, MITF primary -5.7, GPR151 confirm -0.2 and GPR119 ag -3.8.
For Cc1ccc(-n2nc3c(c2NC(=O)c2ccc(S(=O)(=O)N4CCOCC4)cc2)CS(=O)(=O)C3)c(C)c1 the results were FBW7 act 0.1, GPR151 activ -1.5, TEAD-YAP inh -2.2 and MITF primary 4.5.
For COc1ccc(CN2CCN(S(=O)(=O)c3ccc(Cl)cc3)CC2)c(OC)c1OC the results were FBW7 act 0.1, GPR151 activ 0.6, TEAD-YAP inh -4.2 and MITF primary 5.2.
COc1ccc(C(=O)OCC(=O)NC(=O)NC2CCCC2)c(O)c1 was read as FBW7 act -0.1, GPR151 activ 0.8, TEAD-YAP inh 8.4 and MITF primary -6.3.
Screening Oc1ccccc1-c1cn2cc(Cl)ccc2n1 returned FBW7 act -0.5, GPR151 activ -1.9, TEAD-YAP inh -41.1 and MITF primary 9.4.

Screening data deposited in PubChem by The Scripps Research Institute Molecular Screening Center.
